Experiment [1] can be described thus: qHTS RealTime-Glo MT Cell Viability Assay in HEK293 cells - 0 hour (AID 1224880). Also: top concentration of the series differs between compounds; nearly all actives have a fitted effect of over 45% in size. In short, it runs like this: (§1)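 qHTS format; HEK293 cells with NanoLuc/prosubstrate reagent, 37 C/5% CO2 for 5 h pre-dosing; compounds 23 nL in DMSO; luminescence at each time point reflects viable cells.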
(In general: In qHTS, concentration-response curves come from the screen itself.)

Experiment [2] can be described thus: A CellTox Green Cytotoxicity Assay to monitor cytotoxicity in HEK293 cells - 32 hour (AID 1224881). Also: nearly all actives have a fitted effect of over 40% in size. In short, it runs like this: (§2)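 Each value comes from one timepoint of a single continuous run in which HEK293 cells with CellTox Green were exposed to compound for up to 40 h at 37 C, dye fluorescence rising with cell death.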
A short description of experiment [3]: A CellTox Green Cytotoxicity Assay to monitor cytotoxicity in HepG2 cells - 0 hour (AID 1224882). Also: nearly all actives have a fitted effect of over 35% in size. In outline: (§3)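 Continuous culture of HepG2 cells with a membrane-impermeant DNA dye; rising fluorescence marks dead cells. Compound exposure lasted up to 40 h at 37 C, with reads every 8 h from 0 h.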
The nature of experiment [4]: A CellTox Green Cytotoxicity Assay to monitor cytotoxicity in HepG2 cells - 32 hour (AID 1224883). Also: nearly all actives have a fitted effect of over 50% in size. In short, it runs like this: as §3
Experiment [5] can be described thus: A CellTox Green Cytotoxicity Assay to monitor cytotoxicity in HEK293 cells - 8 hour (AID 1224884). Also: nearly all actives have a fitted effect of over 35% in size. In short, it runs like this:
as §2

Experiment [6] is described as follows: qHTS RealTime-Glo MT Cell Viability Assay in HepG2 cells - 16 hour (AID 1224885). Also: nearly all actives have a fitted effect of over 50% in size. In outline: (§4)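 Compound treatment began 5 h after plating HepG2 cells (600/well) with NanoLuc luciferase and prosubstrate. Plates stayed at 37 C for 40 h; luminescence was captured at six time points, 0 h through 40 h.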
The nature of experiment [7]: qHTS RealTime-Glo MT Cell Viability Assay in HEK293 cells - 24 hour (AID 1224886). Also: nearly all actives have a fitted effect of over 50% in size. Also: potency is read from the fitted curve at half-maximal effect. As to activity change, negative = cytotoxicity: top concentration of the series differs between compounds. In short, it runs like this: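 Quantitative high-throughput screen of the Tox21 10K library in HEK293: cells and RealTime-Glo reagents plated together, compound added at 5 h, luminescence monitored through 40 h at 37 C.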
Experiment [8] in a line: qHTS RealTime-Glo MT Cell Viability Assay in HEK293 cells - 8 hour (AID 1224887). Also: top concentration of the series differs between compounds; nearly all actives have a fitted effect of over 50% in size. In short, it runs like this:
as §1

Experiment [9] is described as follows: A CellTox Green Cytotoxicity Assay to monitor cytotoxicity in HEK293 cells - 16 hour (AID 1224888). Also: nearly all actives have a fitted effect of over 35% in size. In outline:
as §2

A short description of experiment [10]: qHTS RealTime-Glo MT Cell Viability Assay in HepG2 cells - 0 hour (AID 1224889). Also: nearly all actives have a fitted effect of over 50% in size. In short, it runs like this: as §4

Molecules are shown by their SMILES. Unmarked numbers belong to inactive results. Inconclusive results are not listed. Calls of active or inactive are those of the source. Calls follow the shape of the dose curve; as a rule, active = well fitted curve in the direction sought with a large enough effect in the repeat runs; inconclusive = weak or mixed curves; inactive = no such curve, though single readings can be large; an effect the other way counts as inactive or inconclusive.
% is scaled to controls: 0 for no effect and ±100 for the full control effect.

`CCCCCc1ccco1`: the Potency result in experiment [1], in experiment [2], in experiment [3], in experiment [4], in experiment [5] and in [6] was “inactive” each time. The Potency entry in experiment [7], in experiment [8], in [9] and in experiment [10] was “inactive” throughout.

Regarding `CC(=O)OCC1=C(C(=O)O)N2C(=O)[C@@H](NC(=O)CSc3ccncc3)[C@H]2SC1`, the Potency result in experiment [1], in experiment [2], in experiment [3], in [4], in experiment [5] and in [6] was “inactive” in each case. Further, the Potency result in [7], in experiment [8], in experiment [9] and in [10] was “inactive” in each case.

Regarding `Cc1ccc(S(=O)(=O)NC(=O)NC2CCCCC2)cc1`, the Potency result in [1], in [2], in experiment [3], in experiment [4], in experiment [5] and in experiment [6] was “inactive” each time. The Potency entry in [7], in experiment [9] and in [10] was “inactive” in each case.

For the compound `CCCCCCCCCCCCCCCC(=O)OCC`, the Potency entry in experiment [1], in experiment [2], in [3], in experiment [4], in experiment [5] and in [6] was “inactive” each time. The Potency result in experiment [7], in experiment [8], in [9] and in experiment [10] was “inactive” each time.

With `Cc1ccc(N(CC2=NCCN2)c2cccc(O)c2)cc1`, the Potency entry in experiment [1], in [2], in experiment [3], in [4], in experiment [5] and in experiment [6] was “inactive” throughout. For the same compound, the Potency entry in experiment [7], in experiment [8], in [9] and in [10] was “inactive” each time.

`Nc1ccc(NC(=O)c2ccc(N)cc2)cc1`: the Potency result in experiment [1], in experiment [2], in experiment [3], in experiment [4], in experiment [5] and in experiment [6] was “inactive” each time. Further, the Potency entry in experiment [7], in experiment [9] and in [10] was “inactive” throughout.

Turning to `CC(C)C(O)C(C)(C)CO` (stereo unspecified), the Potency entry in experiment [1], in [2], in experiment [3], in [4], in experiment [5] and in [6] was “inactive” in each case. Further, the Potency result in experiment [9] was “inactive”. Further, in experiment [7], the Potency is 801 nM (active).

On to `CC(C)C(=O)OCCOc1ccccc1`, for which the Potency entry in experiment [1], in [2], in experiment [3], in [4], in experiment [5] and in experiment [6] was “inactive” throughout. For the same compound, the Potency result in experiment [7], in experiment [9] and in experiment [10] was “inactive” throughout.

On to `CCCCCCC(O)CCCCCCCCCCC(=O)OC` (stereo unspecified), for which the Potency result in experiment [1], in experiment [2], in experiment [3], in experiment [4], in experiment [5] and in experiment [6] was “inactive” in each case. Also, the Potency entry in experiment [7], in experiment [9] and in [10] was “inactive” throughout.

`CC(C)(C)S`: the Potency result in [1], in [2], in [3], in experiment [4], in [5] and in [6] was “inactive” in each case. The Potency entry in experiment [7], in [8], in [9] and in experiment [10] was “inactive” in each case.

Regarding `CCCCC[C@H](O)/C=C/[C@H]1[C@H](O)CC(=O)[C@@H]1C/C=C\CCCC(=O)O`, the Potency entry in experiment [1], in [2], in experiment [3], in experiment [4], in experiment [5] and in experiment [6] was “inactive” each time. Also, the Potency result in experiment [7], in experiment [8], in experiment [9] and in [10] was “inactive” each time.

Take `CC(C)N(C)C`: the Potency result in experiment [1], in experiment [2], in experiment [3], in experiment [4], in experiment [5] and in experiment [6] was “inactive” each time. For the same compound, the Potency result in experiment [7], in experiment [8], in experiment [9] and in experiment [10] was “inactive” each time.

Consider `O=c1[nH]c2cc(C(F)(F)F)c(N3CCOCC3)cc2n(CP(=O)(O)O)c1=O`, for which the Potency result in [1], in experiment [2], in experiment [3], in [4], in experiment [5] and in experiment [6] was “inactive” each time. Besides, the Potency result in experiment [7], in experiment [8], in experiment [9] and in experiment [10] was “inactive” in each case.

On to `CC(=O)NCCO`, for which the Potency entry in experiment [1], in experiment [2], in [3], in [4], in experiment [5] and in [6] was “inactive” throughout. The Potency result in [7], in experiment [9] and in experiment [10] was “inactive” each time.

As to `O=P(O)(O)Oc1ccccc1`, the Potency result in experiment [1], in experiment [2], in experiment [3], in experiment [4], in experiment [5] and in experiment [6] was “inactive” each time. The Potency entry in experiment [7], in experiment [8], in experiment [9] and in experiment [10] was “inactive” in each case.

`c1ccc2sc(SSc3nc4ccccc4s3)nc2c1`: the activity change, negative = cytotoxicity was -1.35% [at 15.8 µM] in experiment [1], 4.46% [at 15.8 µM] in experiment [7], 0.0342% [at 15.8 µM] in experiment [8] and 0.525% [at 15.8 µM] in [10]. Besides, the cytotoxicity increase in [2] is 13.3% [at 15.8 µM]; in [4] it was 4.1% [at 15.8 µM]; in [5], 3.51% [at 15.8 µM]. Besides, the cytotoxicity in [3] is 0.139% [at 15.8 µM]. The activity change, negative = cytotoxic in experiment [6] was 5.08% [at 15.8 µM]. Also, the activity change in experiment [9] is 10.5% [at 15.8 µM, active compounds read high].

For the compound `Nc1ccc(S(=O)(=O)NCc2ccccc2)cc1`, the Potency result in [1], in experiment [2], in experiment [3], in experiment [4], in experiment [5] and in experiment [6] was “inactive” each time. In addition, the Potency entry in [7], in [8], in experiment [9] and in [10] was “inactive” in each case.

Regarding `CCN(CC)C(=O)N1CCN(C)CC1`, the Potency entry in experiment [1], in [2], in experiment [3], in experiment [4], in experiment [5] and in experiment [7] was “inactive” each time. Moreover, the Potency result in experiment [8], in [9] and in experiment [10] was “inactive” each time.

Take `O=C(C(=O)c1ccco1)c1ccco1`: the Potency result in experiment [1], in experiment [2], in experiment [3], in experiment [4], in experiment [5] and in experiment [9] was “inactive” throughout. In addition, the Potency entry in [10] was “inactive”.

Turning to `N[C@@H](Cc1cc(I)c(O)c(I)c1)C(=O)O`, the Potency result in experiment [1], in experiment [2], in experiment [3], in experiment [4], in experiment [5] and in [7] was “inactive” throughout. Also, the Potency entry in experiment [8], in [9] and in experiment [10] was “inactive” throughout.

As for `Cc1cccc(C)c1NC(=O)c1cc(S(N)(=O)=O)c(Cl)cc1O`, the Potency result in experiment [1], in [2], in [3], in experiment [4], in experiment [5] and in experiment [7] was “inactive” throughout. Moreover, the Potency result in experiment [8], in experiment [9] and in experiment [10] was “inactive” each time.

Regarding `O=c1[nH][nH]c(=O)c2cc([N+](=O)[O-])ccc12`, the Potency entry in experiment [1], in experiment [2], in [3], in experiment [4], in experiment [5] and in [7] was “inactive” in each case. Moreover, the Potency entry in experiment [8], in experiment [9] and in experiment [10] was “inactive” throughout.
